Whole data set: some 16,000 sequences, median “rpm ratio (pull-down/input)” near 0.94, cut for the highest 2% near 1.7. This is one part of a sample in which the highest values are shown more often than they occur.
What follows are sequences tested against T1, MBP-FoxP1dN (Mus musculus, UniProt P58462 326-579) (assay: PD-seq (MBP pull-down with sequencing); 20 mM Tris-HCl pH 7.5, 100 mM NaCl, 1.5 mM MgCl2, 0.4 uM protein, 0.1 uM dsDNA library, 30 min, room temperature, amylose pull-down; high values mean tight binding). Settings: protein: recombinant; tags: His6-MBP; chain copies: 2; dsDNA, one strand shown.
T1 sequence: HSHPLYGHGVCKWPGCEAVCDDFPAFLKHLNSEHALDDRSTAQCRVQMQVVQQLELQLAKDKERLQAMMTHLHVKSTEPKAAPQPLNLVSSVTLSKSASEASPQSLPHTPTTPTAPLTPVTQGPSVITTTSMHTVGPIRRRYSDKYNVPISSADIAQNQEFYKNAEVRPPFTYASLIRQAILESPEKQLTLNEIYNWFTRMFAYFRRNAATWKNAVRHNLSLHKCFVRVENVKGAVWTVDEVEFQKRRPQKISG
In short: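 E. coli-expressed mouse FoxP3 or FoxP1 fragment, N-terminus removed and tagged with His6-MBP, was used at 0.4 µM against 0.1 µM of a Klenow-filled degenerate double-stranded DNA library. After 30 min at room temperature in Tris pH 7.5 buffer with NaCl and MgCl2, complexes were pulled down on amylose resin and washed three times. Binding is pull-down over input reads-per-million enrichment from pooled replicates of the proteinase K-released, PCR-barcoded, Illumina-sequenced DNA.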
“GATGATTGTTCTCCCAGCTGATGAATTTCTTGATTCGAGTAAACAAATTTTCCTAATCTTTCTGTTCAAGCGCCATCTAC” was tested, and the binding signal was 1.01 RPM ratio (pull-down/input). For “GATGATTGTTCTCCCAGCTGATGAATTCCGCCGATCGAGTAAACAAATTTTCCTAATCTTTCTGTTCAAGCGCCATCTAC”, the binding signal was 0.721 RPM ratio (pull-down/input). “GATGATTGTTCTCCCAGCTGATGAATTCTTTGATTCGAGTAAACAAATTTTCCTAATCTTTCTGTTCAAGCGCCATCTAC” was tested, and the binding signal was 0.885 RPM ratio (pull-down/input). For “GATGATTGTTCTCCCAGCTGATGAATTCTGTATTTCGAGTAAACAAATTTTCCTAATCTTTCTGTTCAAGCGCCATCTAC”, the binding signal was 1.18 RPM ratio (pull-down/input). In the case of “GATGATTGTTCTCCCAGCTGATGAATTAGGCGCGTCGAGTAAACAAATTTTCCTAATCTTTCTGTTCAAGCGCCATCTAC”, the binding signal is reported as 1.03 RPM ratio (pull-down/input). With “GATGATTGTTCTCCCAGCTGATGAATTATGATGTTCGAGTAAACAAATTTTCCTAATCTTTCTGTTCAAGCGCCATCTAC” the binding signal was 1.22 RPM ratio (pull-down/input). For “GATGATTGTTCTCCCAGCTGATGAATTCATCGTCTCGAGTAAACAAATTTTCCTAATCTTTCTGTTCAAGCGCCATCTAC”, the binding signal was 0.784 RPM ratio (pull-down/input). In the case of “GATGATTGTTCTCCCAGCTGATGAATTTTTTGCATCGAGTAAACAAATTTTCCTAATCTTTCTGTTCAAGCGCCATCTAC”, the binding signal is reported as 1.45 RPM ratio (pull-down/input). With “GATGATTGTTCTCCCAGCTGATGAATTGAAAGCCTCGAGTAAACAAATTTTCCTAATCTTTCTGTTCAAGCGCCATCTAC” the binding signal was 0.795 RPM ratio (pull-down/input). With “GATGATTGTTCTCCCAGCTGATGAATTATCTAGATCGAGTAAACAAATTTTCCTAATCTTTCTGTTCAAGCGCCATCTAC” the binding signal was 0.863 RPM ratio (pull-down/input). For “GATGATTGTTCTCCCAGCTGATGAATTGGTGTGTTCGAGTAAACAAATTTTCCTAATCTTTCTGTTCAAGCGCCATCTAC”, the binding signal was 1.34 RPM ratio (pull-down/input). “GATGATTGTTCTCCCAGCTGATGAATTGGTGTAATCGAGTAAACAAATTTTCCTAATCTTTCTGTTCAAGCGCCATCTAC” was tested, and the binding signal was 1.49 RPM ratio (pull-down/input). In the case of “GATGATTGTTCTCCCAGCTGATGAATTCCTGAACTCGAGTAAACAAATTTTCCTAATCTTTCTGTTCAAGCGCCATCTAC”, the binding signal is reported as 0.79 RPM ratio (pull-down/input). With “GATGATTGTTCTCCCAGCTGATGAATTGTATCAATCGAGTAAACAAATTTTCCTAATCTTTCTGTTCAAGCGCCATCTAC” the binding signal was 1.25 RPM ratio (pull-down/input). For “GATGATTGTTCTCCCAGCTGATGAATTTATGTTATCGAGTAAACAAATTTTCCTAATCTTTCTGTTCAAGCGCCATCTAC”, the binding signal was 2.22 RPM ratio (pull-down/input). In the case of “GATGATTGTTCTCCCAGCTGATGAATTGTGTATATCGAGTAAACAAATTTTCCTAATCTTTCTGTTCAAGCGCCATCTAC”, the binding signal is reported as 1.9 RPM ratio (pull-down/input). “GATGATTGTTCTCCCAGCTGATGAATTCACGCTGTCGAGTAAACAAATTTTCCTAATCTTTCTGTTCAAGCGCCATCTAC” was tested, and the binding signal was 0.895 RPM ratio (pull-down/input). “GATGATTGTTCTCCCAGCTGATGAATTATTTATGTCGAGTAAACAAATTTTCCTAATCTTTCTGTTCAAGCGCCATCTAC” was tested, and the binding signal was 1.83 RPM ratio (pull-down/input). For “GATGATTGTTCTCCCAGCTGATGAATTCTCCTTGTCGAGTAAACAAATTTTCCTAATCTTTCTGTTCAAGCGCCATCTAC”, the binding signal was 0.774 RPM ratio (pull-down/input). With “GATGATTGTTCTCCCAGCTGATGAATTTTGGTATTCGAGTAAACAAATTTTCCTAATCTTTCTGTTCAAGCGCCATCTAC” the binding signal was 1.06 RPM ratio (pull-down/input). “GATGATTGTTCTCCCAGCTGATGAATTATTTGTGTCGAGTAAACAAATTTTCCTAATCTTTCTGTTCAAGCGCCATCTAC” was tested, and the binding signal was 2.12 RPM ratio (pull-down/input). With “GATGATTGTTCTCCCAGCTGATGAATTTAAAACATCGAGTAAACAAATTTTCCTAATCTTTCTGTTCAAGCGCCATCTAC” the binding signal was 1.37 RPM ratio (pull-down/input). With “GATGATTGTTCTCCCAGCTGATGAATTTCCTATGTCGAGTAAACAAATTTTCCTAATCTTTCTGTTCAAGCGCCATCTAC” the binding signal was 0.811 RPM ratio (pull-down/input). In the case of “GATGATTGTTCTCCCAGCTGATGAATTGCCAGTCTCGAGTAAACAAATTTTCCTAATCTTTCTGTTCAAGCGCCATCTAC”, the binding signal is reported as 0.829 RPM ratio (pull-down/input). In the case of “GATGATTGTTCTCCCAGCTGATGAATTCTCTGGCTCGAGTAAACAAATTTTCCTAATCTTTCTGTTCAAGCGCCATCTAC”, the binding signal is reported as 0.769 RPM ratio (pull-down/input). “GATGATTGTTCTCCCAGCTGATGAATTGTTCCGATCGAGTAAACAAATTTTCCTAATCTTTCTGTTCAAGCGCCATCTAC” was tested, and the binding signal was 1.04 RPM ratio (pull-down/input). For “GATGATTGTTCTCCCAGCTGATGAATTTCGTCTCTCGAGTAAACAAATTTTCCTAATCTTTCTGTTCAAGCGCCATCTAC”, the binding signal was 0.896 RPM ratio (pull-down/input). For “GATGATTGTTCTCCCAGCTGATGAATTACATATATCGAGTAAACAAATTTTCCTAATCTTTCTGTTCAAGCGCCATCTAC”, the binding signal was 1.34 RPM ratio (pull-down/input). “GATGATTGTTCTCCCAGCTGATGAATTCATTCGGTCGAGTAAACAAATTTTCCTAATCTTTCTGTTCAAGCGCCATCTAC” was tested, and the binding signal was 0.807 RPM ratio (pull-down/input). In the case of “GATGATTGTTCTCCCAGCTGATGAATTACTAATTTCGAGTAAACAAATTTTCCTAATCTTTCTGTTCAAGCGCCATCTAC”, the binding signal is reported as 1.25 RPM ratio (pull-down/input). In the case of “GATGATTGTTCTCCCAGCTGATGAATTTATGACCTCGAGTAAACAAATTTTCCTAATCTTTCTGTTCAAGCGCCATCTAC”, the binding signal is reported as 0.986 RPM ratio (pull-down/input).

Reference: publication PMC12820563, “FoxP3 forms a head-to-head dimer in vivo and stabilizes its multimerization on adjacent microsatellites”
